Source: PubChem BioAssay (EPA / NIEHS)
Where a structure was tested more than once in an assay, its records may differ in their call. Calls of active or inactive are those of the source. Rule for the calls: active = hit-call score of the fitted dose curve at least 0.9, where 1 is the maximum; inactive = score below 0.9.

How the values were obtained:
[1] = ATG_CRE_CIS: Attagene CIS-FACTORIAL HepG2 Assay for human cAMP Responsive Element (CRE) binding protein 3 (AID 2282926); conditions: HepG2 CRE cis-reporter, Attagene multiplexed mRNA; actives raise or lower the signal
Procedure, shortened: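 Assay format: transient reporter transfection of HepG2, 24 h treatment, total RNA isolation with DNase I step. Reporter abundance read by fluorescence after PCR and capillary separation; DMSO-normalised gain or loss fitting.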

[2] = target: CCAAT/enhancer-binding protein beta (Homo sapiens) (UniProt P17676); experiment: ATG_C_EBP_CIS: Attagene CIS-FACTORIAL HepG2 Assay for human CCAAT/Enhancer Binding Protein (C/EBP) beta (AID 2282927); conditions: HepG2 Attagene cis-factorial transcription factor reporter; actives raise or lower the signal
Procedure, shortened: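 Changes in reporter mRNA, rather than exogenous chimeric receptor activity, reflect native C/EBP signalling in transfected HepG2 cells dosed for 24 h; transcripts are detected by RT-PCR and capillary electrophoresis.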

[3] = ATG_CMV_CIS: Attagene CIS-FACTORIAL HepG2 Assay for human CMV (Internal Marker) (AID 2282928); conditions: HepG2 CMV promoter reporter, transcription factor profiling; actives raise or lower the signal;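 note: endpoint acts as a background internal control marker rather than a target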
Procedure, shortened: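 24 h chemical treatment, HepG2 with transient multi-reporter transfection; RNA → oligo(dT) RT → PCR → 6-FAM extension → HpaI digest → CE fluorescence. Bidirectional fit, DMSO negative control.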

[4] = ATG_DR4_LXR_CIS: Attagene CIS-FACTORIAL HepG2 Assay for human Liver X Receptor (LXR), DR4 submotif (AID 2282929); conditions: HepG2 Attagene DR4 cis-reporter, mRNA transcription; actives raise or lower the signal
Procedure, shortened: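 Readout: reporter transcript fluorescence after RT-PCR and capillary electrophoresis, fitted bidirectionally against DMSO controls. Human HepG2 liver cells carried transiently transfected multiplexed reporter constructs; endogenous transcription factor activity measured 24 h post-dosing.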

[5] = target: Aryl hydrocarbon receptor (Homo sapiens) (UniProt P35869); experiment: ATG_Ahr_CIS: Attagene CIS-FACTORIAL HepG2 Assay for human Aryl Hydrocarbon Receptor (Ahr) (AID 2282930); conditions: HepG2 AhR cis-factorial reporter transcription; actives raise or lower the signal
Procedure, shortened: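 HepG2, transient MRTU (cis) transfection, 24 h exposure. RNA → cDNA → PCR → 6-FAM primer extension → HpaI 2 h 37 C → CE. Fit: bidirectional, DMSO baseline.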

[6] = APR_HepG2_CellCycleArrest_24hr: Apredica 24-hour HepG2 Assay for Cell Cycle Arrest (AID 2282905); conditions: imaging, actives raise or lower the signal;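 note: cell cycle arrest scored as ratio of 2N to 4N nuclear DNA content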
Procedure, shortened: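 Readout: Hoechst 33342 nuclear DNA content by high-content fluorescent imaging, six images/well, 20x. Human HepG2 liver cells, 24 hr compound exposure, 0.39–200 uM, final DMSO 0.5% v/v. Gain or loss fitted relative to DMSO baseline.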

[7] = APR_HepG2_NuclearSize_24hr: Apredica 24-hour HepG2 Assay for Nuclear Size (AID 2282907); conditions: high-content imaging, actives raise or lower the signal
Procedure, shortened: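 Read-out: nuclear diameter from Hoechst 33342 (2 ug/mL) imaging of fixed HepG2 cells, 20x, six fields/well. Compounds ran at 0.39–200 uM for 24 hr, 0.5% DMSO final. Gain or loss was fitted bidirectionally relative to the DMSO baseline.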

[8] = APR_HepG2_MitoticArrest_24hr: Apredica 24-hour HepG2 Assay for Mitotic Arrest (AID 2282910); conditions: high-content imaging, actives raise or lower the signal
Procedure, shortened: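 High-content imaging of fixed HepG2 cells labeled with Hoechst 33342 and anti-phospho-histone H3, after 24 h treatment. Ten concentrations 0.39 to 200 uM in duplicate, final DMSO 0.5%; changes fitted both directions relative to DMSO.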

[9] = APR_HepG2_MitoMembPot_24hr: Apredica 24-hour HepG2 Assay for Mitochondrial Membrane Potential (AID 2282911); conditions: imaging, actives raise or lower the signal
Procedure, shortened: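 Cells are dosed for 24 hr across 0.39 to 200 uM with solvent held at 0.5% DMSO. They are then stained with 250 nM MitoTracker Red CMXRos for 30 min, fixed in 3.7% formaldehyde and imaged.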

[10] = APR_HepG2_MitoMass_24hr: Apredica 24-hour HepG2 Assay for Mitochondrial Mass (AID 2282912); conditions: high-content imaging, actives raise or lower the signal
Procedure, shortened: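 HepG2, 24 hr dosing, 10 concentrations 0.39–200 uM in duplicate, DMSO 0.5% final. MitoTracker Red CMXRos 250 nM, 30 min pre-fix; 3.7% formaldehyde fix. Imaging-based fluorescence intensity; gain/loss fit vs DMSO baseline.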

[11] = APR_HepG2_CellCycleArrest_72hr: Apredica 72-hour HepG2 Assay for Cell Cycle Arrest (AID 2282914); conditions: high-content imaging, actives raise or lower the signal
Procedure, shortened: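 Read-out is Hoechst-stained nuclear DNA content measured by automated fluorescence imaging (20x, six images per well), fitted in both directions relative to DMSO. Human HepG2 liver cells received 0.39–200 uM compound for 72 hr at 0.5% v/v DMSO.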

[12] = APR_HepG2_CellLoss_72hr: Apredica 72-hour HepG2 Assay for Cell Loss (AID 2282915); conditions: high-content imaging
Procedure, shortened: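 Cell number comes from Hoechst 33342-labelled nuclei, imaged at 20x after 3.7% formaldehyde fixation. Dosing was 0.39–200 uM, ten concentrations in duplicate, 0.5% DMSO final, for 72 h. Bidirectional fit relative to DMSO baseline.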

[13] = APR_HepG2_P-H2AX_72hr: Apredica 72-hour HepG2 Assay for H2AX Phosphorylation (AID 2282916); conditions: imaging, actives raise or lower the signal;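 note: phospho-histone H2A.x immunostain intensity per cell marking DNA damage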
Procedure, shortened: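 Readout: phospho-H2A.x immunofluorescence (FITC secondary) plus Hoechst nuclear stain, high-content imaging at 20x, six fields/well. HepG2, 72 hr compound exposure, 0.39–200 uM, final DMSO 0.5% v/v. Gain or loss fitted relative to DMSO baseline.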

[14] = APR_HepG2_MicrotubuleCSK_72hr: Apredica 72-hour HepG2 Assay for Microtubule CSK Stabilty (AID 2282919); conditions: HepG2 microtubule cytoskeleton, high-content imaging, actives raise or lower the signal
Procedure, shortened: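 High-content imaging of alpha-tubulin staining in fixed HepG2 cells after 72 hr treatment with ten concentrations from 0.39 to 200 uM (0.5% DMSO). Fitting was bidirectional against DMSO; taxol served as positive control.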

[15] = APR_HepG2_StressKinase_72hr: Apredica 72-hour HepG2 Assay for Stress Kinase (AID 2282921); conditions: HepG2 stress kinase (phospho-c-Jun) imaging, actives raise or lower the signal
Procedure, shortened: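 Phospho-c-Jun immunofluorescence measured by high-content imaging at 20x, six fields per well; bidirectional curve fitting against DMSO as baseline. Dosing: 0.39–200 uM, 72 h, 0.5% DMSO final.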

[16] = APR_HepG2_StressKinase_24hr: Apredica 24-hour HepG2 Assay for Stress Kinase (AID 2282922); conditions: HepG2 stress kinase (phospho-c-Jun) imaging, actives raise or lower the signal
Procedure, shortened: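 High-content imaging of phospho-c-Jun immunofluorescence in fixed, permeabilized HepG2 cells after 24 h dosing. Ten concentrations, 0.39 to 200 uM, run in duplicate at 0.5% v/v DMSO; gain or loss of signal versus DMSO.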

[17] = APR_HepG2_MitoMass_72hr: Apredica 72-hour HepG2 Assay for Mitochondrial Mass (AID 2282924); conditions: high-content imaging, actives raise or lower the signal;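 note: MitoTracker Red CMXRos stain intensity per cell imaged as mitochondrial mass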
Procedure, shortened: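 Readout is imaged MitoTracker Red (250 nM, 30 min, pre-fixation) signal, fitted bidirectionally against DMSO baseline. Human HepG2 liver cells received compound 0.39–200 uM in duplicate for 72 hr, final DMSO 0.5%.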

[18] = APR_HepG2_NuclearSize_72hr: Apredica 72-hour HepG2 Assay for Nuclear Size (AID 2282925); conditions: high-content imaging, actives raise or lower the signal
Procedure, shortened: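 Nuclear size was read by high-content imaging of Hoechst 33342 stain after formaldehyde fixation. Compounds ran 72 h on HepG2 at 0.39 to 200 uM, with final DMSO 0.5% v/v. Curves fitted both directions relative to DMSO control.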

Measured: AC50

Chain of CCAAT/enhancer-binding protein beta (Homo sapiens) (P17676 whole entry, looked up): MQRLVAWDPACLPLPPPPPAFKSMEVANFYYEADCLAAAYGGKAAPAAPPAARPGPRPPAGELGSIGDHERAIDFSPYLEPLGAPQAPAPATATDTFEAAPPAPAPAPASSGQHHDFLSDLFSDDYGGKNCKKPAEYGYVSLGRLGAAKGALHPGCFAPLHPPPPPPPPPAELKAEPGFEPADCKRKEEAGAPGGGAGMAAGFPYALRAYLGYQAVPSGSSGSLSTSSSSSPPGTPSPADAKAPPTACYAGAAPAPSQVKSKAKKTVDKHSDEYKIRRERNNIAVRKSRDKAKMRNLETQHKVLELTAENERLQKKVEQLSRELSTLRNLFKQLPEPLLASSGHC
Chain of Aryl hydrocarbon receptor (Homo sapiens) (P35869 whole entry, looked up): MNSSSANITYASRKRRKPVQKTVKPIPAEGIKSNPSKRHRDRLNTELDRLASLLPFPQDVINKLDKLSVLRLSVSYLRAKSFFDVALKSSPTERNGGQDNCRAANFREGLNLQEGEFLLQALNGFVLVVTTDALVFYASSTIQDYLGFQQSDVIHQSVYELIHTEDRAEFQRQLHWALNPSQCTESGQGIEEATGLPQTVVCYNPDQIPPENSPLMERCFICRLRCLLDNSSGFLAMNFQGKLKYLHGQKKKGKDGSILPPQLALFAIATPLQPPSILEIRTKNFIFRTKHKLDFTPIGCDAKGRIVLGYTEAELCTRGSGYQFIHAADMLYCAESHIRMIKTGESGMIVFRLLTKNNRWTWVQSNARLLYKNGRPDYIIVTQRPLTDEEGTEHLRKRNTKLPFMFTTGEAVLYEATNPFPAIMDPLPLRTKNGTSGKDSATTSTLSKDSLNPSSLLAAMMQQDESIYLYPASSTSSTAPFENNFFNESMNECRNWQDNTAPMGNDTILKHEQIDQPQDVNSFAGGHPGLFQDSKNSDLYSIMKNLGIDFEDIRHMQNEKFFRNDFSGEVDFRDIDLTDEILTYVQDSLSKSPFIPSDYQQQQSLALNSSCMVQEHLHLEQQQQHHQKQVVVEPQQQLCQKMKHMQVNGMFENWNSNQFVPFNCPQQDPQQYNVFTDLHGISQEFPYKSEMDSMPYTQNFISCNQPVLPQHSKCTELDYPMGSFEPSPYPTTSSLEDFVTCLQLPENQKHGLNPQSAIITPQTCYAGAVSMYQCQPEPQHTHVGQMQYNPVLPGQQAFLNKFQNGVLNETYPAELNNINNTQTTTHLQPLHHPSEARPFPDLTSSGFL

Cc1cc(C(F)(C(F)(F)F)C(F)(F)F)ccc1NC(=O)c1cccc(I)c1C(=O)NC(C)(C)CS(C)(=O)=O
inactive: [1] | [2] | [3] | [4] | [5]

CC(C)(C)c1ccccc1O
active: [1] 174 µM | [2] 163 µM | [4] 100 µM
inactive: all other assays above

C=C(C)[C@@H]1CC=C(C=O)CC1
inactive: [1] | [2] | [3] | [4]

OCCN(CCO)CCO
not listed: [5]
inactive: all other assays above

COc1ccc(N)cc1
inactive: [1] | [2] | [3] | [4] | [5]

O=C/C(Cl)=C(/Cl)C(=O)O
active: [3] 94.3 µM | [4] 70.7 µM
inactive: [1] | [2] | [5]

COC(=O)Nc1cccc(OC(=O)Nc2cccc(C)c2)c1
inactive: [1] | [2] | [3] | [4] | [5]

O=C(NC(=O)c1c(F)cccc1F)Nc1ccc(Cl)cc1
active: [5] 19.6 µM
inactive: [1] | [2] | [3] | [4]

Nc1ccc(N)cc1
inactive: [1] | [2] | [3]
active: [1] 11.7 µM | [3] 24.3 µM

CN(C)C(=S)S
active: [6] 19.8 µM | [11] 0.0391 µM | [12] 0.238 µM | [13] 0.242 µM | [14] 1.78 µM | [15] 1.16 µM | [17] 0.0391 µM | [3] 26.2 µM | [4] 25.5 µM
inactive: [7] | [8] | [9] | [10] | [16] | [18] | [1] | [2] | [5]

OC(Cc1ccccc1Cl)(Cn1cncn1)C1(Cl)CC1 (centres undefined)
inactive: [1] | [2] | [3] | [4] | [5]

Cc1cc(C)cc(C)c1
not listed: [5]
inactive: all other assays above

CC(C)N(C(=O)CCl)c1ccccc1
inactive: [1] | [2] | [3] | [5]
active: [4] 8.6 µM

Clc1cccc(Cl)c1Cl
not listed: [4]
inactive: all other assays above

CCOc1cc(C=O)ccc1O
inactive: [1] | [2] | [3]

CCCCCCCCCCCCc1cccc(S(=O)(=O)O)c1
active: [4] 30 µM
not listed: [5]
inactive: all other assays above

O=C(Cc1ccccc1)OCCc1ccccc1
inactive: [1] | [2] | [3] | [4] | [5]

C=C(C)C(=O)OCC(CC)CCCC (centres undefined)
inactive: [1] | [2] | [3] | [4] | [5]

O=C(N[C@H]1CN2CCC1CC2)c1ccc2c(c1)OCCO2
inactive: all assays above

Cc1cc(Cl)ccc1OCCCC(=O)O
inactive: [1] | [2] | [3] | [4] | [5]
